Reference: PubChem BioAssay
For some of these results: Entries with a potency or affinity are not part of this list. The source made the active and inactive calls.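 The calls were made as follows, unless noted: active = calcium signal cut by more than 3 SD below the full-agonist control yet still positive, in both repeats and the earlier primary screen; inactive = the rest.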

How the values were obtained:
[1] = tested on: TRPC4 beta (transient receptor potential cation channel C4), mouse; experiment: activators of mouse TRPC4 channel, confirmation, cell-based, Fluo4 calcium, HEK293 TRPC4beta/mu-opioid, duplicates, 10 µM (AID 2426;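 active = fluorescence ratio normalized to control raised more than 50% in primary screen plus both repeat runs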); settings: Fluo4 calcium fluorescence, at 10 µM; stronger effect = higher value
[2] = tested on: transient receptor potential cation channel C4 beta (TRPC4), mouse; experiment: activators of mouse TRPC4 channel, confirmation, cell-based, second round, Fluo4, HEK293 TRPC4beta/mu-opioid, 1 µM (AID 2461;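 active = primary screen active and over 50% activation in each of two duplicate runs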); settings: Fluo4 calcium fluorescence, at 1 µM; stronger effect = higher value
[3] = tested on: TRPC4 (transient receptor potential cation channel C4 beta), mouse; experiment: positive allosteric modulators of mouse TRPC4, confirmation, cell-based, second round, Fluo-4, HEK293 TRPC4beta/mu-opioid, 1 µM (AID 2554;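 active = primary screen hit whose fluorescence ratio, in both repeats, exceeds the weak agonist control mean by 3 SD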); settings: DAMGO EC20, Fluo-4 calcium flux, at 1 µM; stronger effect = higher value
[4] = tested on: TRPC4 beta (transient receptor potential cation channel C4), mouse; experiment: positive allosteric modulators of mouse TRPC4, confirmation, cell-based, Fluo-4, HEK293 TRPC4beta/mu-opioid (AID 2555;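 active = primary screen hit whose calcium fluorescence ratio, in both repeats, exceeds the weak agonist control mean by 3 SD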); settings: DAMGO EC20, Fluo-4 calcium flux, at 10 µM; stronger effect = higher value
[5] = target: Short transient receptor potential channel 4 (Mus musculus) (UniProt Q9QUQ5); experiment: inhibitors of mouse TRPC4 channel, confirmation, cell-based, Fluo4, HEK293 TRPC4beta/mu-opioid (AID 2636); settings: DAMGO, Fluo4 calcium flux, at 10 µM; stronger effect = higher value
Sequence of Short transient receptor potential channel 4 (Mus musculus) (Q9QUQ5 whole entry, looked up): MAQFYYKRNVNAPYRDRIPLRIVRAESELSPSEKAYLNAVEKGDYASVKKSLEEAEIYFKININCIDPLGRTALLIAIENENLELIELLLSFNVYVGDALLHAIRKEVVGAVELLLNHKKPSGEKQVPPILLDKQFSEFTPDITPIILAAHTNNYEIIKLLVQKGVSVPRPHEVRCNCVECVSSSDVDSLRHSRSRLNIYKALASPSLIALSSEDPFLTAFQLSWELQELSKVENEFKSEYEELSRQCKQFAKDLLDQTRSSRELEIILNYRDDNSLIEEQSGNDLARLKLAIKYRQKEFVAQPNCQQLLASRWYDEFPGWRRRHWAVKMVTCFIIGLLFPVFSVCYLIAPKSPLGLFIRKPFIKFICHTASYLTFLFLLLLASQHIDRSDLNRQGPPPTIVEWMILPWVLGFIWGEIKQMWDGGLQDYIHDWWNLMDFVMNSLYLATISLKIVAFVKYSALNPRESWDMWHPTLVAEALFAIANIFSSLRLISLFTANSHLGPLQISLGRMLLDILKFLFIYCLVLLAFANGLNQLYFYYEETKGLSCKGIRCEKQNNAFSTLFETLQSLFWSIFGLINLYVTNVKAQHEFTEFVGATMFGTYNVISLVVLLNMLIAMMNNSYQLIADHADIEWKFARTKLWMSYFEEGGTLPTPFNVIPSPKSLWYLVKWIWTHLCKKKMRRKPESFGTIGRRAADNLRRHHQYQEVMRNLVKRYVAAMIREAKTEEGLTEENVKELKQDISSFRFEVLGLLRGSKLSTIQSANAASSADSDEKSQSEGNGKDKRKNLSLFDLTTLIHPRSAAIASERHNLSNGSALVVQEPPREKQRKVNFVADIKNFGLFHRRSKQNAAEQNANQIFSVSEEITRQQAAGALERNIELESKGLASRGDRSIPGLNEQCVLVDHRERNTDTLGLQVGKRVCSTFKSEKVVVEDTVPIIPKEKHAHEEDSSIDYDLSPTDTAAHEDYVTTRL

[6] = target: Short transient receptor potential channel 4 (Mus musculus) (UniProt Q9QUQ5); experiment: inhibitors of mouse TRPC4 channel, confirmation, cell-based, second round, Fluo4, HEK293 TRPC4beta/mu-opioid, 1 µM (AID 2637;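 active = calcium signal ratio cut to more than 3 SD under the fully stimulated control mean yet still positive, in both repeats and the primary screen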); settings: Fluo4 calcium flux, DAMGO, at 1 µM; stronger effect = higher value
[7] = target: Short transient receptor potential channel 4 (Mus musculus) (UniProt Q9QUQ5); experiment: mouse TRPC4 channel activators, dose response, cell-based, HEK293 TRPC4/mu-opioid, Fluo-4 calcium (AID 434937;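 active = primary screen activator hit with a dose response curve and TRPC4 channel activation at any tested dose; inactive = no activation, no dose response, or not a primary hit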)
[8] = target: Short transient receptor potential channel 4 (Mus musculus) (UniProt Q9QUQ5); experiment: TRPC4 positive allosteric modulators, dose response, cell-based, HEK293 TRPC4/mu-opioid, Fluo-4 calcium, EC20 DAMGO (AID 434941;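 active = earlier screen potentiator hit that boosts the TRPC4 ion channel at some dose, with a dose response; inactive = no potentiation, no dose response, or not a prior hit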;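 also: calcium entry triggered by an EC20 dose of DAMGO at the co-expressed mu-opioid receptor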)
[9] = target: Short transient receptor potential channel 4 (Mus musculus) (UniProt Q9QUQ5); experiment: mouse TRPC4 channel inhibitors, dose response, cell-based, HEK293 TRPC4/mu-opioid, Fluo-4 calcium (AID 434942;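 active = primary screen inhibitor hit that blocks the TRPC4 channel at some tested dose, yielding a dose curve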)
[10] = target: Short transient receptor potential channel 6 (Mus musculus) (UniProt Q61143); experiment: inhibition of mouse TRPC6 channel, confirmation, selectivity assay for TRPC4 inhibitor project, cell-based, HEK293, membrane potential dye, duplicate (AID 434948;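 active = active in primary screen and both duplicates, each dropping signal beyond three positive-control SD with fluorescence still positive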); settings: HEK293 TRPC6, membrane potential dye fluorescence, at 10 µM, stimulated with maximal-effect acetylcholine; stronger effect = higher value
Sequence of Short transient receptor potential channel 6 (Mus musculus) (Q61143 whole entry, looked up): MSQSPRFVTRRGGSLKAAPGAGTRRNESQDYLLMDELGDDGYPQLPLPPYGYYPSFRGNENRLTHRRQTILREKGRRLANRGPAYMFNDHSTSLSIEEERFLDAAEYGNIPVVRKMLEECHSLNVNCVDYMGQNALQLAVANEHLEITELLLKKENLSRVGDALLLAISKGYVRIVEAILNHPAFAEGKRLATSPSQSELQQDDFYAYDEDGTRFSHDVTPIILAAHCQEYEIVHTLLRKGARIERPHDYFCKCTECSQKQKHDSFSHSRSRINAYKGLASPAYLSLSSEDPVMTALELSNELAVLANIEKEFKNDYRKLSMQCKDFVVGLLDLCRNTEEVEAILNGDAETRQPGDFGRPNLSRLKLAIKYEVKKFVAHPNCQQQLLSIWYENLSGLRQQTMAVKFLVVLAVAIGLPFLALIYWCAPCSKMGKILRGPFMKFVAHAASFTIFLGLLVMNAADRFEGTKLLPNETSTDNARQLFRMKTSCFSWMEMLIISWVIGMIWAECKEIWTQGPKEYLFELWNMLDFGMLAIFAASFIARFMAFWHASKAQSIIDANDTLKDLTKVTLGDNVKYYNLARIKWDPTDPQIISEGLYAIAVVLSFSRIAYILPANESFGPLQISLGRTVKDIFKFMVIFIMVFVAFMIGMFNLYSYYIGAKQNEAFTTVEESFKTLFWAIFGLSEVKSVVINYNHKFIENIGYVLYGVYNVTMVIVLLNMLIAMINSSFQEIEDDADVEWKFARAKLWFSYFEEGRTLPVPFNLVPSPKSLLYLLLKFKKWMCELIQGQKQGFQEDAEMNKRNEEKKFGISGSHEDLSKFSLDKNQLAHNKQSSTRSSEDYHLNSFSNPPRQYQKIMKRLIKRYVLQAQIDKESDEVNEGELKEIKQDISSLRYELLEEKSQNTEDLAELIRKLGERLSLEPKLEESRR

[11] = target: Short transient receptor potential channel 6 (Mus musculus) (UniProt Q61143); experiment: activation of mouse TRPC6 channel, confirmation, selectivity assay for TRPC4 activator project, cell-based, HEK293, membrane potential dye, duplicate (AID 434950;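 active = membrane potential signal rise above negative control mean plus 3 SD in both duplicates, also active in the earlier TRPC4 screen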;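 as to activation: 0% = buffer only wells and 100% = acetylcholine maximal-effect wells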); settings: HEK293 TRPC6, membrane potential fluorescence, at 10 µM; stronger effect = higher value
[12] = target: Short transient receptor potential channel 6 (Mus musculus) (UniProt Q61143); experiment: TRPC6 potentiation by TRPC4 potentiator hits, confirmation, selectivity assay for TRPC4 potentiator project, HEK293 cells, membrane potential dye, duplicate (AID 434952;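 active = compound raising the membrane signal above positive-control mean plus 3 SD in both repeats, and a primary screen hit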); settings: HEK293 TRPC6, membrane potential dye fluorescence, at 10 µM, maximal acetylcholine added after compound; stronger effect = higher value
[13] = target: Short transient receptor potential channel 4 (Mus musculus) (UniProt Q9QUQ5); experiment: calcium flux activators in TRPC4/5HT1a cells, counter-screen for TRPC4 activator project, cell-based, second counter screen, HEK293 TRPC4/5HT1a, Fluo-4 (AID 434977;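 active = calcium signal rise above buffer-control mean plus 5 SD in both duplicates, and also a hit in the primary screen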); settings: Fluo-4 calcium flux, at 10 µM; stronger effect = higher value
[14] = calcium flux inhibitors in TRPC4/5HT1a cells, confirmation, counter-screen for TRPC4 inhibitor project, cell-based, second counter screen, HEK293 TRPC4/5HT1a, Fluo-4 (AID 434978;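 active = primary screen active whose calcium signal fell more than 3 SD beyond the full-serotonin control mean in both duplicate plates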;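 as to outcome: serotonin given first at submaximal then at maximal dose after compound preincubation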); settings: Fluo-4 calcium flux, at 10 µM, serotonin added to trigger calcium flux; stronger effect = higher value
[15] = tested on: TRPC4 (mouse), co-expressed with 5HT1a in HEK293; experiment: calcium flux potentiators in TRPC4/5HT1a cells, confirmation, counter-screen for TRPC4 potentiator project, cell-based, second counter screen, HEK293 TRPC4/5HT1a, Fluo-4 (AID 434979;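 active = signal rise over 3 SD above mean of control wells given weak agonist, in both repeats and first screen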); settings: Fluo-4 calcium flux, at 10 µM, serotonin added at its EC20 dose; stronger effect = higher value
[16] = calcium flux activation in mu-opioid HEK293 cells, confirmation, counter-screen for TRPC4 activator project, cell-based, HEK293 mu-opioid receptor line (AID 449723;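 active = hit in primary screen, with calcium signal over 5 SD above buffer well mean in both duplicates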;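 also: counter screen cells carry the mu-opioid receptor alone and lack TRPC4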); settings: Fluo-4 calcium fluorescence, at 10 µM; stronger effect = higher value
[17] = calcium flux enhancement in mu-opioid HEK293 cells, confirmation, counter-screen for TRPC4 allosteric potentiator project, cell-based, HEK293 mu-opioid receptor line (AID 449724;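 active = calcium signal rise more than 3 SD above the low-dose agonist control mean, in both duplicate plates and the primary screen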); settings: Fluo-4 calcium flux, at 10 µM, compound added before EC20 DAMGO stimulus; stronger effect = higher value

CCOc1cc(O)c(-c2[nH]ncc2-c2nc(C)cs2)cc1CC
active: potentiation [4] 21% | potentiation [15] 20%
inactive: outcome [1] | outcome [2] | outcome [3] | outcome [5] | outcome [6] | outcome [7] | outcome [8] | outcome [9] | outcome [10] | outcome [11] | outcome [12] | outcome [13] | outcome [14] | outcome [16] | outcome [17]

COc1ccc(C(=O)/C=C/C(=O)N(CC(=O)NC2CCCCC2)CC2CCCO2)c(O)c1 (stereo not drawn)
inactive: outcome [1] | outcome [2] | outcome [3] | outcome [4] | outcome [5] | outcome [6] | outcome [7] | outcome [8] | outcome [9] | outcome [10] | outcome [11] | outcome [12] | outcome [13] | outcome [14] | outcome [15] | outcome [16] | outcome [17]

O=C(c1ccccc1F)N1CCN(c2ccc([N+](=O)[O-])cc2-n2cccc2)CC1
active: potentiation [4] 20% | potentiation [15] 17.1%
inactive: outcome [1] | outcome [2] | outcome [3] | outcome [5] | outcome [6] | outcome [7] | outcome [8] | outcome [9] | outcome [10] | outcome [11] | outcome [12] | outcome [13] | outcome [14] | outcome [16] | outcome [17]

Cc1ccc(Cn2c(=N)c(C(=O)NC3CCCCC3)cc3c(=O)n4ccccc4nc32)cc1
active: potentiation [4] 26%
inactive: outcome [1] | outcome [2] | outcome [3] | outcome [5] | outcome [6] | outcome [7] | outcome [8] | outcome [9] | outcome [10] | outcome [11] | outcome [12] | outcome [13] | outcome [14] | outcome [15] | outcome [16] | outcome [17]

CN1/C(=C\C=[N+](C)c2ccccc2)C(C)(C)c2ccccc21
inactive: outcome [1] | outcome [2] | outcome [3] | outcome [4] | outcome [5] | outcome [6] | outcome [7] | outcome [8] | outcome [9] | outcome [10] | outcome [11] | outcome [12] | outcome [13] | outcome [14] | outcome [15] | outcome [16] | outcome [17]

CC(=O)Nc1ccc(S(=O)(=O)N2CCN(CCCOc3cc(C)ccc3C)CC2)cc1
active: potentiation [4] 24%
inactive: outcome [1] | outcome [2] | outcome [3] | outcome [5] | outcome [6] | outcome [7] | outcome [8] | outcome [9] | outcome [10] | outcome [11] | outcome [12] | outcome [13] | outcome [14] | outcome [15] | outcome [16] | outcome [17]

N#Cc1ccc(-c2ccccc2)nc1SCCN1CCOCC1
inactive: outcome [1] | outcome [2] | outcome [3] | outcome [4] | outcome [5] | outcome [6] | outcome [7] | outcome [8] | outcome [9] | outcome [10] | outcome [11] | outcome [12] | outcome [13] | outcome [14] | outcome [16] | outcome [17]
active: potentiation [15] 17.3%

CC1CCCCC1NS(=O)(=O)c1ccc(S(=O)(=O)N2CCCC2)cc1 (stereo not drawn)
inactive: outcome [1] | outcome [2] | outcome [3] | outcome [5] | outcome [6] | outcome [7] | outcome [8] | outcome [9] | outcome [10] | outcome [11] | outcome [12] | outcome [13] | outcome [14] | outcome [16] | outcome [17]
active: potentiation [4] 32% | potentiation [15] 11.2%

COC(=O)[C@@]12CCCCN1[C@H](c1ccc(-c3ccccc3)cc1)[C@@H]1C(=O)N(C)C(=O)[C@@H]12
inactive: outcome [1] | outcome [2] | outcome [3] | outcome [4] | outcome [5] | outcome [6] | outcome [7] | outcome [8] | outcome [9] | outcome [10] | outcome [11] | outcome [12] | outcome [13] | outcome [14] | outcome [16] | outcome [17]
active: potentiation [15] 20.4%

Cc1oc2c(c1C(=O)c1ccccc1)C(=O)C(=O)c1ccccc1-2
inactive: outcome [1] | outcome [2] | outcome [3] | outcome [4] | outcome [6] | outcome [7] | outcome [8] | outcome [9] | outcome [10] | outcome [11] | outcome [12] | outcome [13] | outcome [15] | outcome [16] | outcome [17]
active: inhibition [5] 68% | inhibition [14] 30.8%

COC(=O)C(CC(=O)Nc1cc(C)ccc1C)Nc1ccccc1OC (stereo not drawn)
inactive: outcome [1] | outcome [2] | outcome [3] | outcome [4] | outcome [5] | outcome [6] | outcome [7] | outcome [8] | outcome [9] | outcome [10] | outcome [12] | outcome [13] | outcome [14] | outcome [15] | outcome [16] | outcome [17]
active: activation [11] 40.5%

O=[N+]([O-])c1ccccc1CN1CCN(S(=O)(=O)c2ccccc2)CC1
active: potentiation [4] 11%
inactive: outcome [1] | outcome [2] | outcome [3] | outcome [5] | outcome [6] | outcome [7] | outcome [8] | outcome [9] | outcome [10] | outcome [11] | outcome [12] | outcome [13] | outcome [14] | outcome [15] | outcome [16] | outcome [17]

CCN(CC(=O)NCc1ccc(Cl)cc1)CC(=O)NC1(C#N)CCCC1
inactive: outcome [1] | outcome [2] | outcome [3] | outcome [4] | outcome [5] | outcome [6] | outcome [7] | outcome [8] | outcome [9] | outcome [10] | outcome [11] | outcome [12] | outcome [13] | outcome [14] | outcome [15] | outcome [16] | outcome [17]

CCOC(=O)C(=NC1CCS(=O)(=O)C1)NNc1ccccc1Cl (stereo not drawn)
active: potentiation [4] 85% | potentiation [15] 64.7%
inactive: outcome [1] | outcome [2] | outcome [3] | outcome [5] | outcome [6] | outcome [7] | outcome [8] | outcome [9] | outcome [10] | outcome [11] | outcome [12] | outcome [13] | outcome [14] | outcome [16] | outcome [17]
